Bioassay records from PubChem BioAssay.
Compounds with a hit are over-represented: about 2.4% of the library has one in this group of screens.
SENP8 block-1 = SENP8 protease inhibitors, primary screen, biochemical, luminescence; purified SENP8, Z-RLRGG-aminoluciferin cleavage; 330,000 compounds, 1.2% hits; inhibition, % at 10 µM; Sentrin-specific protease 8 (Homo sapiens), Q96LD8; in the data active = inhibition above about 50%
Target sequence (Q96LD8 whole entry, looked up): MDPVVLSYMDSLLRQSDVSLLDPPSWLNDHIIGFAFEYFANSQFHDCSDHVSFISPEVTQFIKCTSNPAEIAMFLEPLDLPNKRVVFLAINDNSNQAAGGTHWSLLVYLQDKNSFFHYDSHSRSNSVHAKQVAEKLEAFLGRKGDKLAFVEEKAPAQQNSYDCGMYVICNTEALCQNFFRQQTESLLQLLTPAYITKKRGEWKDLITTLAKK
SENP7 block = SENP7 protease inhibitors, primary screen, biochemical, luminescence, uHTS; 330,000 compounds, 1.5% hits; inhibition, % at 5 µM; recombinant SENP7, Z-RLRGG-aminoluciferin luminescence, 40 min; Sentrin-specific protease 7 (Homo sapiens), Q9BQF6;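 active = inhibition above about 50% at the single test dose, limit read from the data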
SENP6 block = SENP6 protease inhibitors, primary screen, biochemical, luminescence, uHTS; Sentrin-specific protease 6 (Homo sapiens), Q9GZR1; Recombinant SENP6 catalytic domain, aminoluciferin luminescence; inhibition, % at 10 µM; 330,000 compounds, 1.8% hits;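 active = inhibition above about 50% at the single tested dose, limit read from the data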
SENP8 block-2 = human SENP8 protease inhibitors, primary screen, biochemical, fluorescence, Nedd8 protein substrate, uHTS. Sentrin-specific protease 8 (Homo sapiens), Q96LD8. recombinant SENP8. inhibition, % at 20 µM. 360,000 compounds, 0.64% hits. AID 602440, 2012; in the data active = inhibition mostly above about 40%, no sharp cut-off; inactive = mostly below about 27%
Platelet DG rel = inhibitors of platelet dense granule secretion, primary screen, cell-based, MLPCN, human platelets; human platelet-rich plasma, SFLLRN dense granule ATP release, luminescence; inhibition, %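 (compounds screened at 7.5 µM in platelet-rich plasma)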; 300,000 compounds, 0.22% hits; AID 1663, 2009;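 active = mean replicate score, as percent of positive control, at or above 50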
SENP8 conf = SENP8 protease inhibitors, retest, confirmation, biochemical, luminescence, single concentration. shares compounds with SENP7 block. AID 488912, 2010. Recombinant SENP8, Z-RLRGG-aminoluciferin luminescence, 60 min. inhibition, % at 12.5 µM. 6,200 compounds, 40% hits;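 active = mean inhibition across replicates above about 50%, limit read from the data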
SENP6 conf = SENP6 protease inhibitors, confirmation, biochemical, luminescence, single concentration; shares compounds with SENP7 block; recombinant SENP6, Z-RLRGG-aminoluciferin luminescence; inhibition, % at 12.5 µM; 6,200 compounds, 58% hits; AID 488915, 2010
SENP7 confirm = SENP7 protease inhibitors, retest, confirmation, biochemical, luminescence, single concentration | shares compounds with SENP7 block | recombinant SENP7, Z-RLRGG-aminoluciferin luminescence, 40 min | inhibition, % at 12.5 µM | 6,200 compounds, 69% hits | AID 488917, 2010
Casp3 SENP sel = caspase-3 protease inhibitors, confirmation, selectivity assay for SENP inhibitor project, biochemical, single concentration. purified caspase-3, Z-DEVD-aminoluciferin luminescence, 60 min. shares compounds with SENP7 block. inhibition, % at 12.5 µM. 6,200 compounds, 60% hits;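 active = mean inhibition above about 50%, limit read from the data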
Target sequence (P42574 28-227 limits assumed): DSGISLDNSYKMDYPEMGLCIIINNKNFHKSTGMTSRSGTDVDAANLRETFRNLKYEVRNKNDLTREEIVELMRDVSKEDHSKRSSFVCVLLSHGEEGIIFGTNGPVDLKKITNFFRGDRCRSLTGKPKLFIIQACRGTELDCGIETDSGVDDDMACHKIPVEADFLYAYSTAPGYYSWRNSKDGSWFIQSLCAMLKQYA
Luc interf = interferes with luciferase luminescence in SENP counter-screen; shares compounds with SENP7 block; Pre-incubated SENP8/Z-RLRGG-aminoluciferin, luciferase luminescence interference; inhibition, % at 12.5 µM; 6,200 compounds, 39% hits; AID 488919;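 active = mean inhibition above about 50% when retested at one dose, limit read from the data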
A number is an active result.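 Rule for the calls, unless noted: active = mean inhibition above about 50% in the one-dose retest (limit read from the data); inactive = the rest.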

O=C(COC(=O)c1cccc(O)c1)Nc1ccc(S(=O)(=O)N2CCOCC2)cc1 was read as SENP8 block-1 inactive, SENP7 block inactive, SENP6 block inactive and SENP8 block-2 inactive.
For CCS(=O)(=O)NCc1csc(-c2ccccc2)n1 the results were SENP8 block-1 inactive, SENP7 block inactive, SENP6 block inactive, SENP8 block-2 inactive and Platelet DG rel inactive.
`Cc1cccc(Nc2nc(-c3ccccn3)cs2)n1` gave SENP8 block-1 70, SENP7 block 79, SENP6 block 76, SENP8 block-2 inactive, Platelet DG rel inactive, SENP8 conf inactive, SENP6 conf 78, SENP7 confirm 95, Casp3 SENP sel 74 and Luc interf 86.
For COc1ccc(C)cc1Nc1n[n+](-c2ccccc2)c(-c2ccc(SC)cc2)s1 the results were SENP8 block-1 60, SENP7 block inactive, SENP6 block 69, SENP8 block-2 inactive, Platelet DG rel inactive, SENP8 conf inactive, SENP6 conf 66, SENP7 confirm 89, Casp3 SENP sel 78 and Luc interf 70.
CN(C)c1ccc(-c2nc3ccccc3c(=O)[nH]2)cc1 was read as SENP8 block-1 88, SENP7 block 95, SENP6 block 98, SENP8 block-2 inactive, Platelet DG rel inconclusive, SENP8 conf inactive, SENP6 conf 95, SENP7 confirm 100, Casp3 SENP sel 89 and Luc interf inactive.
Screening O=C(NCCCn1ccnc1)C1CCCN(S(=O)(=O)c2ccc(F)cc2)C1 (stereo not given) returned SENP8 block-1 inactive, SENP7 block inactive, SENP6 block inactive, SENP8 block-2 inactive and Platelet DG rel inactive.
Screening CCOc1cc(C(=S)N2CCCC2)ccc1OCc1ccccc1 returned SENP8 block-1 inactive, SENP7 block inactive, SENP6 block inactive, SENP8 block-2 inactive and Platelet DG rel inactive.
Screening CC(=O)c1cccc(N2C(=O)CC(N3CCN(S(=O)(=O)c4ccc(Cl)cc4)CC3)C2=O)c1 (stereo not given) returned SENP8 block-1 inactive, SENP7 block inactive, SENP6 block inactive and SENP8 block-2 inactive.
For Nc1cccc(-c2nc3ccccc3s2)c1 the results were SENP8 block-1 93, SENP7 block 100, SENP6 block 100, SENP8 block-2 inactive, Platelet DG rel inactive, SENP8 conf 96, SENP6 conf 98, SENP7 confirm 103, Casp3 SENP sel 96 and Luc interf 97.
For C=CCN(C(=O)CSC1=NC(=O)CN1C(C)=O)c1nc(C)c(-c2ccccc2)s1 the results were SENP8 block-1 inactive, SENP7 block inactive, SENP6 block inactive, SENP8 block-2 inactive and Platelet DG rel inactive.
Screening CCCCCCOc1ccc(C(=O)O)cc1C#N returned SENP8 block-1 61, SENP7 block inactive, SENP6 block 77, SENP8 block-2 inactive, Platelet DG rel inactive, SENP8 conf 61, SENP6 conf 61, SENP7 confirm 85, Casp3 SENP sel 77 and Luc interf 75.
`Cc1ccc2nc(NC(=O)c3ccc(Br)o3)sc2c1` gave SENP8 block-1 60, SENP7 block 87, SENP6 block 73, SENP8 block-2 inactive, Platelet DG rel inactive, SENP8 conf inactive, SENP6 conf inactive, SENP7 confirm inactive, Casp3 SENP sel inactive and Luc interf inactive.
`COc1cc(/C=N/NC(=O)c2ccoc2C)ccc1O` gave SENP8 block-1 60, SENP7 block 61, SENP6 block 68, SENP8 block-2 inactive, Platelet DG rel inactive, SENP8 conf 66, SENP6 conf 64, SENP7 confirm 89, Casp3 SENP sel 89 and Luc interf 69.
Cc1ccc(S(=O)(=O)NC(=NC2CCCCC2)c2ccc(Cl)cc2)cc1 was read as SENP8 block-1 inactive, SENP7 block inactive, SENP6 block inactive, SENP8 block-2 inactive and Platelet DG rel inactive.
For CCOc1cccc(C(=O)Nc2ccc3ccccc3c2)c1 the results were SENP8 block-1 88, SENP7 block 92, SENP6 block 93, SENP8 block-2 inactive, Platelet DG rel inactive, SENP8 conf inactive, SENP6 conf 66, SENP7 confirm 99, Casp3 SENP sel inactive and Luc interf inactive.
CC(C)C1COC(c2cccc3ccccc23)=N1 (stereo not given) was read as SENP8 block-1 89, SENP7 block 92, SENP6 block 96, SENP8 block-2 inactive, Platelet DG rel inactive, SENP8 conf 60, SENP6 conf 92, SENP7 confirm 100, Casp3 SENP sel 85 and Luc interf inactive.
`O=C(Nc1nc2ccc(Cl)cc2s1)c1ccco1` gave SENP8 block-1 81, SENP7 block 89, SENP6 block 86, SENP8 block-2 inactive, Platelet DG rel inactive, SENP8 conf inactive, SENP6 conf 80, SENP7 confirm 59, Casp3 SENP sel 86 and Luc interf inactive.
For O=C(Cc1cccs1)Nc1ccc(-c2nc3ccccc3[nH]2)cc1 the results were SENP8 block-1 inactive, SENP7 block 84, SENP6 block 59, SENP8 block-2 inactive, Platelet DG rel inactive, SENP8 conf inactive, SENP6 conf inactive, SENP7 confirm 87, Casp3 SENP sel 68 and Luc interf inactive.
Screening O=c1c(Cl)c(NCCCO)cnn1-c1nc2ccccc2[nH]1 returned SENP8 block-1 inactive, SENP7 block 69.0, SENP6 block 62.0, SENP8 block-2 inactive, Platelet DG rel inactive, SENP8 conf 58.8, SENP6 conf 56.5, SENP7 confirm 84.9, Casp3 SENP sel 89.1 and Luc interf inactive.
Cn1c2ccccc2c(=O)c2ccc(NCCc3cccs3)cc21 was read as SENP8 block-1 66.3, SENP7 block inactive, SENP6 block 68.0, SENP8 block-2 inactive, SENP8 conf 80.7, SENP6 conf 88.5, SENP7 confirm 96.7, Casp3 SENP sel 79.0 and Luc interf inactive.
`CC(C)CCNC(=O)CN(Cc1ccc(F)cc1)C(=O)CCC(=O)Nc1ccccn1` gave SENP8 block-1 inactive, SENP7 block inactive, SENP6 block inactive, SENP8 block-2 inactive and Platelet DG rel inactive.
